Assay outcomes (PubChem)
Shown are actives, neighbours in structure and some others; about 6.9% of the full set was active somewhere.
Cy5 interf NS3h – counter-screen for HCV NS3 helicase inhibitors: fluorescence interference. 16,000 compounds, 6% hits. AID 720488. Cy5-dT15 DNA with NS3h; actives lie on both sides; signal over control mean, under 1 quenches. fluorescence interference ratio at 100 µM;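 active = compound fluorescence over control fluorescence at most 0.8, a quencher, or at least a set upper limit, an enhancer; inactive = ratio between 0.8 and the set upper limit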
HCV NS3h FP – hepatitis C NS3 helicase inhibition, primary screen | NS3h Cy5-dT15 DNA binding, fluorescence polarization | inhibition, % at 100 µM | 16,000 compounds, 1.6% hits | AID 687043;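 active = inhibition above the average over every tested compound plus 3 SD, cut at about 40% in these data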
Active calls of the source: *.

SMILES	Cy5 interf NS3h	HCV NS3h FP
O=C(O)c1ccc(Oc2ccc(NC(=O)c3cccc(F)c3)cc2)cc1	1.05	-5.4
CC(NC(=O)C(=O)NCC1CCCO1)c1ccccc1 (configuration not stated)	0.636*	-1.5
COc1cc(C=O)ccc1OC(=O)c1cc(OC)c(OC)c(OC)c1	0.67*	0.3
CC(C)(C)CC(C)(C)NC(=O)c1ccc2nccnc2c1	0.609*	4.0
C=CCN1C(=O)NC(=O)/C(=C/c2ccc(OC)c(OCc3ccc(Cl)cc3)c2)C1=O	1.02	8.9
O=C1OC(c2sc3ccccc3c2Cl)=N/C1=C/c1ccccc1F	1.07	2.4
COc1ccc(-c2cc(C(F)(F)F)n3nc(C(=O)N4CCc5ccccc5C4)cc3n2)cc1	0.971	9.4
COc1cc(C(=O)Oc2ccc3c(C)cc(=O)oc3c2C(C)=O)cc(OC)c1OC	1.15	11.8
O=C(Nc1cccc(Cl)c1)Nc1nnc(Cc2ccc(Cl)cc2Cl)s1	1.08	-1.6
Cc1ccc(-n2nc3ccc(NC(=S)NC(=O)c4ccco4)cc3n2)cc1	1.03	-10.7
Cc1ccc(-c2nc3ccccn3c2NC(=O)c2ccccc2)cc1	0.776*	19.9
CC(=O)CC(C)(C)Nc1ccccc1	0.745*	5.9
CC(C)c1ccc(/C=C2\SC(=S)N(C3CCS(=O)(=O)C3)C2=O)cc1 (configuration not stated)	0.949	-0.7
CC(=O)Nc1ccc(S(=O)(=O)NC(c2ccccc2)c2ccccc2)cc1	1.12	12.4
CC(Oc1ccccc1)C(=O)Nc1cc(Cl)cc(Cl)c1 (configuration not stated)	1.02	1.8
COc1cc(C(C)=O)ccc1OCC(=O)O	1.09	5.8
O=C(C=C(O)c1ccccc1)C(=O)Nc1ccc(Br)cc1	1.04	0.6
O=C(CCN1C(=O)/C(=C/c2cccs2)SC1=S)Nc1nc2ccccc2s1	0.705*	14.2
CC(/C=C1\SC(=S)N(C(Cc2ccccc2)C(=O)O)C1=O)=C\c1ccccc1 (configuration not stated)	1	-1.9
COC(=O)c1cc(NC(=O)COc2cc(C)c(Cl)c(C)c2)cc(C(=O)OC)c1	1.06	2.2
CCOC(=O)c1c(-c2ccc(OC)cc2)csc1NC(=O)c1cccc([N+](=O)[O-])c1	0.745*	12.3
Cc1ccccc1NC1(c2ccccc2Cl)C(=O)c2ccccc2C1=O	0.744*	8.7
CC(=O)Nc1cccc(Oc2ccc3c(c2)C(=O)N(c2ccccc2)C3=O)c1	0.992	8.2
Cc1cc(C(=O)Nc2ccc(N(C)C)cc2)ccc1[N+](=O)[O-]	0.241*	20.0
O=C(Oc1cccc([N+](=O)[O-])c1)c1ccc(-c2ccccc2)cc1	1	2.9
SMILES	Cy5 interf NS3h	HCV NS3h FP
Clc1ccccc1Cc1noc(-c2ccc(Br)cc2)n1	1.11	-1.8
CC1=C(C(=O)OCCOC(C)C)C(c2coc3ccc(C)cc3c2=O)C2=C(CCCC2=O)N1 (configuration not stated)	1.09	-0.7
Cc1ccc(N2C(=O)CC(N3CCN(Cc4ccccc4)CC3)C2=O)cc1 (configuration not stated)	1.03	-1.0
COc1ccc(/C=C/C(=O)n2nc(C)cc2C)cc1	1	11.8
CC(O)c1ccc(NC(=O)c2cnn3c2NC(c2ccc(F)cc2)CC3C(F)(F)F)cc1 (configuration not stated)	0.482*	23.5
Cc1nc2sc3c(c2c2nncn12)CCCC3	0.664*	5.9
O=C(c1cccc(C#Cc2ccccc2)c1)N1CCN(C(c2ccccc2)c2ccccc2)CC1	1	1.9
NS(=O)(=O)c1ccc(CNC(=O)c2ccco2)cc1	1.03	-1.6
CS(=O)(=O)N(CC(=O)N1CCOCC1)c1cccc(C(F)(F)F)c1	1.01	10.0
O=C1NC(=O)N(c2ccccc2)C(=O)/C1=C\c1ccc(-c2ccc([N+](=O)[O-])cc2Cl)o1	0.817	-3.4
Cc1ccc(C2C3=C(CC(C)(C)CC3=O)OC3=C2C(=O)CC(C)(C)C3)o1	0.669*	15.9
CCOc1ccc(-n2nc3ccc(NC(=O)c4ccc(Cl)cc4)cc3n2)cc1	0.642*	15.2
C=CCOc1ccc(/C=C2\SC(=S)N(c3ccc(OC)cc3)C2=O)cc1OC	0.729*	14.2
N#Cc1cc(N=Cc2cccc(C=Nc3ccc(N)c(C#N)c3)c2)ccc1N	1.23*	7.3
Cc1ccc(C2=C/C(=C\c3ccc(-c4ccccc4C(=O)O)o3)C(=O)O2)cc1	0.786*	24.3
CC(=O)N1c2ccc(C)cc2C2(c3ccccc3)N(C(C)=O)c3ccc(C)cc3C12c1ccccc1 (configuration not stated)	0.908	-0.7
O=C1N/C(=N/N=C\c2ccccc2O)SC1Cc1ccc(Br)cc1 (configuration not stated)	1.09	51.7*
COc1ccc(NC(=O)CSc2nc3ccccc3[nH]2)c(OC)c1	0.706*	10.5
COc1ccc(/C=C/c2cc[n+](C)cc2)cc1	1.13	3.7
COc1ccc([N+](=O)[O-])cc1NC(=O)c1cc(-c2ccccc2)nc2ccccc12	1.07	13.5
COc1cc(C=Nc2ccc(S(N)(=O)=O)cc2)ccc1O	1.05	4.8
O=C1CSC(=S)N1N1C(=O)C2C3C=CC(C3)C2C1=O (configuration not stated)	1.08	4.3
COc1ccc(-c2cn3cccc(C)c3n2)cc1Br	0.807	17.0
Cc1ccc(CNC(=O)C(=O)N2CCCC2)cc1	1.27*	4.4
CN1C(=O)C(=Cc2ccc(O)c([N+](=O)[O-])c2)C(=O)N(C)C1=O	1.11	10.9
SMILES	Cy5 interf NS3h	HCV NS3h FP
Cc1nc2sc3c(c2c(=O)n1-n1cccc1)CCCC3	0.959	13.0
COc1ccc(OCC(=O)Nc2ccc(I)cc2Cl)cc1	0.928	3.3
Cn1cnc2cc(Nc3nnc(-c4ccc(Cl)cc4)c4ccccc34)ccc21	0.702*	11.7
COc1ccc(/C=N\NC(=O)/C(=C\c2ccc3c(c2)OCO3)NC(=O)c2ccccc2)cc1O	1.05	11.7
COC(=O)c1ccc(/C=C2\C(=O)NC(=S)N(c3cccc(Br)c3)C2=O)cc1	0.93	9.2
O=C(Nc1ccccc1F)c1ccc2nccnc2c1	1.03	-0.9
O=C(Nc1cccc(NC(=O)c2ccc(Cl)cc2Cl)c1)c1ccccc1F	0.837	-18.3
COc1ccccc1CNC(=O)c1ccc(CN(c2ccccc2)S(C)(=O)=O)cc1	0.966	6.7
CC(=O)Nc1ccc(NC(=O)c2ccc(Cl)c(Cl)c2)cc1	1.24*	17.2
COc1ccccc1/C=N\NC(=O)C(C)Oc1ccc(Cl)cc1 (configuration not stated)	0.955	6.7
Clc1ccc(/C=N\n2cnnc2)cc1	1.06	1.3
CN1C(=O)C(=Cc2ccc(-c3ccccc3C(=O)O)o2)C(=O)N(C)C1=O	1.06	39.2
COC(=O)c1ccc2c(c1O)C(=O)c1ccccc1C2=O	0.799*	-7.5
CCOC(=O)c1ccc(N2NC(=O)/C(=C/c3cc(OC)c(O)c(OC)c3)C2=O)cc1	0.958	14.5
C=CCOc1ccc(CN2CCOCC2)cc1	1.09	-4.9
